High-throughput results deposited in PubChem by Center for Chemical Genomics, University of Michigan.
The sample as a whole holds a higher share of hits than the screen did.
Dicer processing = inhibitors of Dicer pre-microRNA processing, primary screen, biochemical, cat-ELCCA, chemiluminescence; Endoribonuclease Dicer (Homo sapiens), Q9UPY3; cat-ELCCA pre-miR-21 Dicer processing; active compounds read high; z-score at 25 µM; 47,000 compounds, 6% hits; AID 1347074, 2019; in the data active means z-score above about 3, passing the limit was not always enough;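 further: higher signal means more uncleaved substrate so more Dicer inhibition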
A number is an active result; n = inactive.

SMILES	Dicer processing
Cn1c(=O)c2c(nc(N3CCC(C(N)=O)CC3)n2Cc2ccccc2Cl)n(C)c1=O	n
COc1cc2nc(NC(=O)c3ccco3)sc(=O)c2cc1OC	n
Cn1c(=O)c2[nH]c(NCc3ccccc3Cl)nc2n(C)c1=O	n
Cc1cc(NNC(=O)c2ccccc2Cl)nc2c1c(C)nn2C	n
Cc1cc(C)n2c(SC(CNS(=O)(=O)c3ccccc3)c3ccccc3)nnc2n1 (centres undefined)	n
CC(C)n1c(Sc2ncc([N+](=O)[O-])s2)nc2cc(C(F)(F)F)ccc21	n
COc1ccc(C2CC(=O)c3cnc(N4CC(C)CC(C)C4)nc3C2)cc1OC (centres undefined)	n
COC(=O)C(O)(NC(=O)c1cccc(C(F)(F)F)c1)C(F)(F)F (centres undefined)	n
Nc1nc(Nc2ccccc2)nc(NCc2ccccc2)c1[N+](=O)[O-]	n
Cc1cc(NS(=O)(=O)c2ccc(Nc3nc(-c4c(C)nc5ccccn45)cs3)cc2)no1	3.5
COc1ccc(/C=C(\C#N)c2ccc([N+](=O)[O-])cc2)cc1[N+](=O)[O-]	3.5
CC(C)(C)C(=O)NCCNC(=O)c1nonc1N	n
COC(=O)CC1(C(=O)OC)Oc2ccc(Br)cc2C(=O)N1c1ccc(F)c(Cl)c1 (centres undefined)	n
COc1cc(O)ccc1C1Nc2c(C)cccc2-c2cc(C)nn21 (centres undefined)	3.8
O=C(Nc1ccc2ccccc2n1)c1ccc(Cl)cc1	n
CCOC(=O)c1sc(N2C(=O)c3oc4ccccc4c(=O)c3C2c2ccc(OCC)cc2)nc1C (centres undefined)	n
CCOC(=O)c1c(NC(=S)N2CCCc3ccccc32)sc2c1CCN(C(=O)OCC)C2	n
O=C(CC1(O)C(=O)N(Cc2ccccc2Cl)c2ccccc21)c1ccccn1 (centres undefined)	n
CSc1nc2sc3c(c2c(=O)n1-c1ccccc1)CC(C)(C)OC3	n
c1ccc2c(c1)c1ccccc1c1nc(N3CCCCC3)nnc21	n
CC12N=NCC1C(=O)N(c1cccc(Cl)c1)C2=O (centres undefined)	n
O=C1c2ccccc2S(=O)(=O)N1Cc1cccc2ccccc12	n
CCc1nc2c(=O)n(C)c3c(c(=O)n(-c4ccccc4)c(=O)n3-c3ccccc3)c2o1	n
Cc1ccc2oc(-c3ccco3)c(O)c(=O)c2c1	n
CCOC(=O)c1sc(-c2ccc(C)cc2)nc1O	n
SMILES	Dicer processing
COc1nc(NS(=O)(=O)c2ccc(C)cc2)nc(C)c1Cl	n
CSc1ccccc1NC(=O)Cn1cnc([N+](=O)[O-])n1	n
CC1(C)CC(NCC(=O)N2c3ccccc3Sc3ccc(Cl)cc32)CC(C)(C)N1	3.3
Cc1nn(C)c(C)c1S(=O)(=O)NC1CCCCNC1=O (centres undefined)	n
S=C(NCCc1ccccc1)N/N=C/c1ccccc1Cl	n
COc1ccc(-c2nc(C#N)c(N3CCCCC3)o2)cc1	n
O=C1c2nccnc2C(=O)N1c1cc(Cl)c(-n2cccc2)cc1Cl	n
Cc1nc(C)c(-c2cnc(NS(=O)(=O)c3ccc(Cl)cc3)nc2)s1	n
O=C(CSc1nc(-c2ccco2)cc(C(F)(F)F)n1)N1CCN(c2cccc(Cl)c2)CC1	n
O=C(NNC(=S)Nc1ccccc1C(F)(F)F)c1ccc(-c2ccc(Cl)cc2)s1	4.3
CC(C)(C)OC(=O)N1CSC[C@H]1C(=O)O	n
CCOC(=O)C1=C(C)Nc2nnnn2C1c1cc(OC)ccc1OC (centres undefined)	n
CCOC(=O)c1sc(SCC)c2c1CC(C)(C)CC2=O	n
O=C(O)C1C2CCC(O2)C1C(=O)NCc1ccco1 (centres undefined)	n
CC1CN=C(N(CCc2ccccc2)C(=O)Nc2cccc(Cl)c2)S1 (centres undefined)	n
N#Cc1c(-c2ccc(Cl)cc2)nc(N/N=C/c2cccs2)[nH]c1=O	3.5
Cn1nnnc1SCC(=O)N1CCN(S(=O)(=O)c2ccccc2)C1	n
COc1ccccc1C1C(C(=O)OC(C)C)=C(C)Nc2nnnn21 (centres undefined)	3.2
Cc1ccc(Sc2ccc([N+](=O)[O-])cn2)cc1	n
COc1nc2c(c(-c3ccc4ccccc4c3)c1C#N)CCc1ccccc1-2	n
COc1ccccc1C1C(C(=O)OCC2CCCO2)=C(C)NC2=C1C(=O)CCC2 (centres undefined)	n
O=C1NC(=O)C(Nc2cccc(Cl)c2)S1 (centres undefined)	n
Cc1ccc(C)n1-c1ccc(Cl)cc1C(=O)O	12
COc1ccc(-c2noc(COc3ccc(C)cc3C)n2)cc1	n
O=C1CC(c2cccc(Br)c2)Nc2ccc3ccccc3c21 (centres undefined)	3.4
SMILES	Dicer processing
O=C(NC(=O)c1c(Cl)cccc1Cl)Nc1c(F)cc(F)cc1Br	n
COc1ccc(-c2nc(N(C)c3ccccc3)[nH]c(=O)c2C#N)cc1	n
Cc1ccc(C2N[C@@H](C(=O)O)C(C)(C)S2)cc1 (some centres undefined)	n
O=C(Cn1cc(C(=O)c2ccco2)c2ccccc21)NCCc1c[nH]c2ccccc12	4
C=CCn1c(SCC)nc2c(c1=O)C1(CCCC1)Cc1ccccc1-2	n
CCOC(=O)CSC(=S)Nc1ccc(C)cc1C	n
O=C(NCC1CCCO1)c1ccc(COc2ccc(F)cc2)o1 (centres undefined)	n
O=C1CC(c2cccc(Cl)c2)Cc2nc3nc(C(F)(F)F)nn3cc21 (centres undefined)	3.8
O=S(=O)(CCSc1nccc(-c2cccs2)n1)c1ccc(Cl)cc1Cl	n
CCN(CC)CC(=O)N1c2ccccc2Sc2ccccc21	n
CC(C)Cc1nc2ccccc2n1C(C)C(=O)O (centres undefined)	n
O=C(O)CSCC(=O)NCc1csc2ccccc12	4.3
Cc1ccccc1NC(=S)N1CC(C)OC(C)C1 (centres undefined)	n
Cc1ccc(S(=O)(=O)n2nc(C)cc2N)cc1	n
Cc1cc(C)c2c(N)c(C(=O)O)sc2n1	n
COc1ccc(Cc2nnc(N)o2)cc1OC	n
Cc1cc(C)c2c(N)c(C(=O)NNC(=S)NCc3ccccc3)sc2n1	3
COc1ccc(-c2nnc(SCc3cccc4ccccc34)o2)c(OC)c1	227
Cc1cc(S(=O)(=O)Oc2ccc(CC#N)cc2)c(C)cc1Cl	n
Cc1cc2n(n1)C(c1ccc(O)c(O)c1)Nc1ccccc1-2 (centres undefined)	6.6
O=C(/C=C/Sc1nc2ccccc2o1)c1ccc(Cl)cc1	n
Clc1ccc(-c2nnc(N3CCOCC3)o2)cc1Cl	n
